Screens deposited in PubChem by National Center for Advancing Translational Sciences (NCATS).
The full list was thinned out, with hits kept by preference.
IL1B secr inh: inhibitors of inflammasome signaling (IL-1 beta secretion); THP-1 LPS/ATP IL-1B secretion, AlphaLISA, 16 h; stronger effect = lower value; activity change, % at 57.5 µM; 360,000 compounds, 4.7% hits; in the data active = activity change below about -50%; inconclusive = mostly about -30% to -49%
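Secreted IL-1B measured by AlphaLISA bead assay after 16 h compound exposure of THP-1 cells; compounds (final up to 57.5 uM) added 1 h before LPS (250 ng/mL) and ATP (1.25 mM) stimulation; lower signal means less secretion.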
HT1080 IDH1KD tx: toxicity to HT-1080 IDH1 knockdown cells (counter line). HT-1080 IDH1 knockdown viability, ATP luminescence, 48 h. Potency, µM (series often up to 46.1 µM), without a hit: at the top dose activity, negative = toxicity, hits mostly cytotoxic. AID 686971. 360,000 compounds, 2% hits;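 note: potency is the fitted concentration of half-maximal effect; 0% = DMSO wells and -100% = cell-free medium wells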
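Viability of IDH1-knockdown HT-1080 fibrosarcoma cells was assessed by CellTiter-Glo after 48 h at 37 °C with titrated compound; concentration-effect curves were classified by fit quality and response size.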
DT40 TDP1 no CPT: qHTS for Inhibitors of human tyrosyl-DNA phosphodiesterase 1 (TDP1): qHTS in cells in absence of CPT. 420,000 compounds, 15% hits. Potency, µM (series often up to 46.2 µM), for the others: top-dose activity change, negative = growth inhibition, usual class: inhibitors. AID 686978, 2013. DT40 Tdp1-/- hTDP1 cells, no CPT, ATP luminescence, 48 h; note: potency is the fitted concentration of half-maximal effect; nearly all actives have a fitted effect of over 55% in size
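Stably hTDP1-transfected Tdp1-null chicken DT40 cells were treated with library compounds minus camptothecin and grown for at least 48 hr at 37 °C, after which cellular ATP was quantified by luminescence.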
HT1080-NT tox: kills 2HG-producing HT-1080-NT fibrosarcoma cells; HT-1080-NT fibrosarcoma viability, CellTiter-Glo ATP luminescence, 48 h; 360,000 compounds, 1.6% hits; AID 686970; Potency, µM (highest dose often 46.1 µM), inactives show top-dose activity, negative = less viability, most hits filed as cytotoxic;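 note: NT is the 2HG producing partner of a matched IDH1 knockdown line; potency is the fitted concentration of half-maximal effect; 0% = DMSO-treated cells and -100% = media-only wells without cells; nearly all actives have a fitted effect of over 55% in size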
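Compounds were tested in concentration-response format on HT-1080-NT cells for 48 hours at 37 degrees C. Cell viability came from CellTiter-Glo luminescence; curves were classified by r2, response magnitude and activity.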
ALOX12 inh: inhibitors of human 12S-lipoxygenase ALOX12; P18054; purified 12hLO, xylenol orange hydroperoxide absorbance; Potency, µM (top dose mostly 108 µM), inactives show top-dose activity change, negative = inhibition, hits mostly inhibitors; 580,000 compounds, 1.1% hits; note: potency is the fitted concentration of half-maximal effect
Target sequence (P18054 whole entry, looked up): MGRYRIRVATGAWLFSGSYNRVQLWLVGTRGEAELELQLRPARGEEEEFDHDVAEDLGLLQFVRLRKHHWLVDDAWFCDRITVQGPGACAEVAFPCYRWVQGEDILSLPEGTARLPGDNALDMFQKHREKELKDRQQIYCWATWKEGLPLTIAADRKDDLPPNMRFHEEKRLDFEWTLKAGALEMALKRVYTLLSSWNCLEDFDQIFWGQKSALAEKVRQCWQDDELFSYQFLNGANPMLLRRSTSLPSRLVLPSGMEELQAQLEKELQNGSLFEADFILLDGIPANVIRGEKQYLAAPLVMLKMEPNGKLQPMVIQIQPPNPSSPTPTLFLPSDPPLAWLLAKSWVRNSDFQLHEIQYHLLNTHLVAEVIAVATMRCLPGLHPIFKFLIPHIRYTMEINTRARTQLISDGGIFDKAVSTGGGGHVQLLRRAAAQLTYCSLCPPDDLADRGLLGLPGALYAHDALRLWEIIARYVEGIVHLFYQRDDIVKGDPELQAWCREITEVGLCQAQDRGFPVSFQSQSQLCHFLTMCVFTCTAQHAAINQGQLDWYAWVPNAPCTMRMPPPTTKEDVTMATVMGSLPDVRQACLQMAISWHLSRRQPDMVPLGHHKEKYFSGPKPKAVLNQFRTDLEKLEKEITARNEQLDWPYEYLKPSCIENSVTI
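Hydroperoxide product was detected by ferrous iron/xylenol orange as the 573 to 405 nm absorbance ratio. Arachidonic acid at 40 uM (final) was turned over for 30 min at room temperature by 150 nM human 12hLO, pH 7.0 Hepes buffer, after 15 min compound preincubation.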
DT40 TDP1 CPT: DT40-hTDP1 cell growth loss with CPT; chicken DT40 Tdp1-/-;hTDP1 cells + 20 nM CPT, ATP luminescence, 48 h; Potency, µM (series often up to 46.2 µM), without a hit: top-dose activity change, negative = growth inhibition, usual class: inhibitors; 420,000 compounds, 12% hits; AID 686979; note: potency is the fitted concentration of half-maximal effect; nearly all actives have a fitted effect of over 55% in size
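Chicken DT40 Tdp1-/- cells complemented with human TDP1, 400 cells/well, exposed to compounds plus 20 nM camptothecin for at least 48 h at 37 C; viability read as ATP content by CellTiter-Glo luminescence.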
Numbers without * were called inactive; [ ] = another dose, or the depositor's remark. Unless noted, calls come from the whole dose curve; as a rule, active = well fitted curve in the direction sought with a large enough effect; inconclusive = small, poorly fitted or top-dose-only effect, or another doubt; inactive = no such curve, though single readings can be large; an effect the other way counts as inactive or inconclusive. Unless noted, % is set by controls: 0 for no effect and ±100 for the full control effect.

`Cc1ccc(NC(=O)NCc2nc(-c3cccc(Cl)c3)oc2C)cc1` gave ALOX12 inh -27%.
Screening O=C(NCCCO)C(=O)NCC(c1ccc2c(c1)OCO2)N1CCN(c2ccc(F)cc2)CC1 (stereo not drawn) returned IL1B secr inh 24, HT1080 IDH1KD tx 14%, DT40 TDP1 no CPT 7%, HT1080-NT tox 9%, ALOX12 inh 0% and DT40 TDP1 CPT -23%.
For COC(=O)CC1Oc2ccc(Cl)cc2-n2cc(-c3ccccc3)nc21 (stereo not drawn) the results were DT40 TDP1 no CPT 13µM*, ALOX12 inh -11% and DT40 TDP1 CPT 21µM*.
For O=C(NCCc1ccccc1)C1Cc2c(-c3ccccc3Oc3ccccc3)ccnc2O1 (stereo not drawn) the results were IL1B secr inh -29, HT1080 IDH1KD tx inconclusive, DT40 TDP1 no CPT inconclusive, HT1080-NT tox inconclusive, ALOX12 inh 3% and DT40 TDP1 CPT 16µM*.
For COc1ccc(OC)c(CNC(=O)c2ccc(NC(=O)c3nsc4ccccc34)cc2)c1 the results were DT40 TDP1 no CPT 18µM*, ALOX12 inh 3% and DT40 TDP1 CPT inconclusive.
For COc1cccc(CNCC2(COc3ccccc3)C[C@@H](O)[C@@H](O)C2)c1 (stereo partly drawn) the results were ALOX12 inh -7%[176 µM].
`COc1ccc(Nc2nc3cc(-c4ccccc4C)sc3c(=O)n2C)cc1OC` gave IL1B secr inh inconclusive, HT1080 IDH1KD tx inconclusive, DT40 TDP1 no CPT inconclusive, HT1080-NT tox inconclusive, ALOX12 inh 35µM* and DT40 TDP1 CPT inconclusive.
Screening COc1ccc(Cl)cc1C(=O)N1CCC(Oc2ncccc2C(=O)N2CCCCC2)C1 (stereo not drawn) returned ALOX12 inh -2%.
Screening CN(C)CCCN1c2ccccc2Sc2ccc(C(F)(F)F)cc21 returned IL1B secr inh -62*, DT40 TDP1 no CPT 24µM*, ALOX12 inh inconclusive and DT40 TDP1 CPT inconclusive.
Screening CCOc1ccc(Br)cc1C1=NN(C(C)=O)C(c2ccc([N+](=O)[O-])s2)O1 (stereo not drawn) returned IL1B secr inh -26, HT1080 IDH1KD tx inconclusive, DT40 TDP1 no CPT 8.2µM*, HT1080-NT tox 23µM*, ALOX12 inh -8% and DT40 TDP1 CPT 18µM*.
Screening Cc1ncccc1OC1(C(=O)NCc2n[nH]c3c2CCC3)CCNCC1 returned ALOX12 inh 12%.
For CCOC(=O)C1C(=O)NC(c2ccccc2)=NC1c1ccc(F)cc1 (stereo not drawn) the results were IL1B secr inh 29, HT1080 IDH1KD tx 12%, DT40 TDP1 no CPT 3%, HT1080-NT tox 20%, ALOX12 inh 21% and DT40 TDP1 CPT 12%.
`Cc1[nH]c2ccccc2c1/C=C/c1ccnc2ccccc12` gave DT40 TDP1 no CPT 2.8µM* and DT40 TDP1 CPT 5.6µM*.
Screening COc1ccc(C)cc1NC(=O)CCN1CCN(c2ccccc2F)CC1 returned IL1B secr inh 6, HT1080 IDH1KD tx -8%, DT40 TDP1 no CPT inconclusive, HT1080-NT tox 20%, ALOX12 inh inconclusive and DT40 TDP1 CPT inconclusive.
CCOc1ccc(Sc2cc(C(=O)NCc3ccc(F)cc3)c3ccccc3n2)cc1 was read as DT40 TDP1 no CPT inconclusive, ALOX12 inh -13% and DT40 TDP1 CPT -27%.
`Cc1csc(-c2nc3ccccc3n2C(C(=O)NC(C)(C)C)c2ccccc2)c1` (stereo not drawn) gave IL1B secr inh 0, HT1080 IDH1KD tx 14%, DT40 TDP1 no CPT 29µM*, HT1080-NT tox 15%, ALOX12 inh 11% and DT40 TDP1 CPT inconclusive.
Cc1cc(C)cc(NC(=O)Cc2csc(COc3cccc(C)c3)n2)c1 was read as DT40 TDP1 no CPT -20%, ALOX12 inh 50µM* and DT40 TDP1 CPT -20%.
Screening O=C(CSc1nnc(-c2ccccc2)n1Cc1ccccc1)NNC(=O)c1ccccc1O returned IL1B secr inh 10, HT1080 IDH1KD tx -20%, DT40 TDP1 no CPT 26µM*, HT1080-NT tox -7%, ALOX12 inh -14% and DT40 TDP1 CPT 16µM*.
Screening CCOc1cc(/C=C\[N+](=O)[O-])ccc1OCC(=O)Nc1ccccc1C returned IL1B secr inh -21, HT1080 IDH1KD tx 6.5µM*, DT40 TDP1 no CPT 0.58µM*, HT1080-NT tox 2.9µM* and DT40 TDP1 CPT 0.92µM*.
Screening COc1c(C)cccc1C(=O)Nc1ccc(N2CCN(C(=O)c3ccccc3C)CC2)cc1 returned IL1B secr inh -106*, HT1080 IDH1KD tx -17%, DT40 TDP1 no CPT 15µM*, HT1080-NT tox 6%, ALOX12 inh inactive and DT40 TDP1 CPT 16µM*.
For O=C(OCC(=O)C12CC3CC(CC(C3)C1)C2)c1cc(F)c(F)cc1Cl the results were ALOX12 inh -19%.
CC[n+]1c(C)sc2c3ccsc3ccc21 was read as IL1B secr inh 51, HT1080 IDH1KD tx 9%, DT40 TDP1 no CPT 16µM*, HT1080-NT tox 6%, ALOX12 inh inconclusive and DT40 TDP1 CPT 23µM*.
Screening O=C(Nc1cccc(OC(F)(F)F)c1)C1Cc2c(-c3ccco3)ccnc2O1 (stereo not drawn) returned IL1B secr inh -21, HT1080 IDH1KD tx inconclusive, DT40 TDP1 no CPT 18µM*, HT1080-NT tox -9%, ALOX12 inh -14% and DT40 TDP1 CPT inconclusive.
Screening CC(=O)NC(c1ccc(F)c(F)c1)c1nc(-c2ccc(F)c(Cl)c2)cs1 (stereo not drawn) returned IL1B secr inh -21, HT1080 IDH1KD tx -8%, DT40 TDP1 no CPT -30%, HT1080-NT tox -12%, ALOX12 inh -24% and DT40 TDP1 CPT inconclusive.
